Laboratory results as given in PubChem BioAssay AID2685 (National Center for Advancing Translational Sciences (NCATS), 2010).
About 2,100 (0.66%) of roughly 320,000 compounds were called active. Roughly 53% stayed inconclusive and do not appear here. The call rests on the fitted dose curve; in most records, active means well fitted inhibition curve with a large enough effect in the signal ratio, with a control signal flat (not every such curve was filed as active); inconclusive means small, poorly fitted or top-dose-only effect, or effect the other way, or a change in a side signal; inactive means flat fitted curve, though single readings scatter; the % refers to the signal ratio. The list comes from a sample in which actives are over-represented; it also holds similar structures and randomly drawn compounds.

Test: qHTS Assay for Lipid Storage Modulators in Drosophila S3 Cells;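 on cell number change: cells counted by Cell Tracker Red CMTPX staining in the red channel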; on lipid storage change, negative = inhibition: on the % scale 0 is the no-effect control and ±100 the full control effect
Conditions: BODIPY lipid droplet fluorescence, 18-24 h, cells fed with added oleic acid; cell number change: measured here: cell count max response; series mostly up to 46.1 µM; lipid storage change, negative = inhibition: at the top concentration
In short: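 Drosophila S3 cells loaded with oleic acid (400 uM, as added) and compounds at several concentrations; lipid droplets imaged by 488-nm laser-scanning cytometry, 500–530 nm intensity and object ratio to cell channel. Percent activity normalized to 20 uM Triacsin C.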
Potency means the concentration at half of the fitted maximal effect.

| Compound | lipid storage change, negative = inhibition | cell number change [%] | Potency | outcome |
| --- | --- | --- | --- | --- |
| CN(C)C(=O)C(OC(=O)c1ccc2c(c1)CCCC2)c1ccccc1 (configuration not stated) | – | 15.3 | 0.58 µM (active) | – |
| COc1ccc(C(=O)N(CCc2ccccc2)Cc2cccs2)c(OC)c1 | – | -11.1 | 13 µM (active) | – |
| CCOC(=O)COc1ccc(Br)cc1/C=C1\SC(N)=NC1=O | – | -21.5 | 5.8 µM (active) | – |
| COc1cccc(NC(=O)CN(C)C(=O)c2ccc(S(=O)(=O)Nc3ccccc3C)cc2)c1 | – | -4.07 | – | inactive |
| C/C(=N\NC(=O)c1ccn(C)n1)c1ccc(NC(=O)C2CCC2)cc1 | – | -21.2 | 13 µM (active) | – |
| CCc1cc(=O)oc2cc(C)cc(OC(C)C(=O)NC3CC(C)(C)NC(C)(C)C3)c12 (configuration not stated) | – | 17.3 | – | inactive |
| NC(=O)c1ccc(Oc2ccc(Cl)cc2)c([N+](=O)[O-])c1 | -2.44% (inactive) | 18.1 | – | – |
| N#C/C(=C\c1ccc(O)cc1)C(=O)NCc1ccccc1 | 12.1% (inactive) | – | – | – |
| O=C(Cc1cccs1)Nc1ccccc1F | 14% (inactive) | 10.1 | – | – |
| COc1ccccc1-c1nn(-c2ccccc2)cc1C(=O)N1CCN(C(=O)c2ccco2)CC1 | 4.65% (inactive) | 3.39 | – | – |
| CCN(CC)CCNC(=O)c1ccc(NC(=O)c2ccc(F)cc2F)cc1 | 0.115% (inactive) | 0.662 | – | – |
| O=C(CSc1nc2ccccc2c(=O)[nH]1)Nc1ccc(S(=O)(=O)N2CCCC2)cc1 | 27.6% (inactive) | -0.593 | – | – |
| COc1ccc(CNC(=S)Nc2ccccc2)cc1Cl | 7.81% (inactive) | 0.106 | – | – |
| CCN1CCN(C(=S)c2ccc(Br)cc2)CC1 | -3.85% (inactive) | -1.28 | – | – |
| COc1ccc(-c2nc(=S)[nH][nH]2)cc1 | 2.02% (inactive) | -14.6 | – | – |
| Cn1c(SCc2cc(=O)[nH]c(C(C)(C)C)n2)nnc1C(F)(F)F | 10.1% (inactive) | -1.02 | – | – |
| S=C(Nc1ccccn1)Nc1ccccc1Cl | 15.4% (inactive) | -6.96 | – | – |
| Cc1ccc(C)n1NC(=O)c1ccccc1 | – | 1.97 | – | inactive |
| COc1cc(/C=C/c2noc(-c3ccccc3O)n2)ccc1OC(C)=O | -1.96% (inactive) | 8.42 | – | – |
| COCCn1c(SCC(=O)Nc2ccc(F)cc2)nc2ccccc2c1=O | -11.7% (inactive) | 3.47 | – | – |
| CN(C(=O)CCn1c(=S)oc2ccccc21)c1ccc(F)cc1 | – | 7.52 | – | inactive |

| Compound | lipid storage change, negative = inhibition | cell number change [%] | Potency | outcome |
| --- | --- | --- | --- | --- |
| Cn1c(=O)c(=O)n(C)c2cc(S(=O)(=O)N3CCCCCC3)ccc21 | 8.17% (inactive) | 11.2 | – | – |
| Cc1ccccc1C(=O)NNC(=O)c1ccoc1C | 13.5% (inactive) | 21.8 | – | – |
| CCOc1ccc(N2C(=O)Cc3ccccc3C2=O)cc1 | – | 0.833 | 29.1 µM (active) | – |
| CCC(CC)NC(=O)COC(=O)c1ccc2c(c1)C(=O)N(Cc1ccco1)C2=O | -29.9% (inactive) | -0.427 | – | – |
| COc1cc(C(C[N+](=O)[O-])c2c(C)cc3ccccn23)ccc1O (configuration not stated) | – | 15.3 | 0.651 µM (active) | – |
| Cc1nc2ccccn2c1C(=O)N/N=C/c1ccccc1 | -11.4% (inactive) | 9.24 | – | – |
| CCOC(=O)N/N=C/c1ccc(OC)c(O)c1 | 0.972% (inactive) | 4.89 | – | – |
| CCOc1ccc(CCNC(=O)c2ccc(=O)[nH]c2)cc1OCC | 2.9% (inactive) | 0.381 | – | – |
| CCOC(=O)C1CCCCN1Cc1cc(Cl)ccc1O (configuration not stated) | – | -14.7 | – | inactive |
| COCCn1nnnc1C(c1ccccn1)N1CCN(c2cccc(C)c2C)CC1 (configuration not stated) | 3.18% (inactive) | 1.34 | – | – |
| Cc1cc(=O)n2nc(N3CCCC(C(=O)NCc4ccccc4C)C3)sc2n1 (configuration not stated) | -13.4% (inactive) | 0.288 | – | – |
| COc1ccc(CCNC(=O)CN(Cc2ccc(Cl)cc2)S(C)(=O)=O)cc1 | -18.7% (inactive) | -16.1 | – | – |
| Cc1cccc(C(=O)OC2CCOC2=O)c1O (configuration not stated) | – | 4.5 | 0.731 µM (active) | – |
| O=C(c1ccccc1)N1CCN(c2ncnc3c2cnn3-c2ccccc2)CC1 | -12.6% (inactive) | -7.55 | – | – |
| CC(CCc1ccccc1)NC(=O)C1CCN(S(=O)(=O)c2cnc[nH]2)CC1 (configuration not stated) | 16.3% (inactive) | – | – | – |
| O=C(O)C1CCCN1C(=O)OCc1ccccc1 (configuration not stated) | -4.77% (inactive) | 12.4 | – | – |
| CCOc1ccc(C2c3[nH]c4ccccc4c3C[C@H]3C(=O)N(C4CC4)CC(=O)N23)cc1OC (some centres not stated) | 9.36% (inactive) | 5.07 | – | – |
| CCc1ccc(S(=O)(=O)/N=C2\C=C(Nc3ccc(O)cc3)C(=O)c3ccccc32)cc1 | -100% (inactive) | 15.8 | – | – |
| COc1ccc(Nc2ccncc2[N+](=O)[O-])cc1 | 4.18% (inactive) | 12.3 | – | – |
| CC(C)c1ccc(/C=N/NC(=O)CC(=O)NC2CCCCC2)cc1 | 20.4% (inactive) | 0.119 | – | – |
| Cc1ccc(CNC(=O)C(NS(=O)(=O)c2cccs2)C(C)C)cc1 (configuration not stated) | 20.5% (inactive) | 20.4 | – | – |

| Compound | lipid storage change, negative = inhibition | cell number change [%] | Potency | outcome |
| --- | --- | --- | --- | --- |
| COCCn1c(=S)[nH]c2cc(C(=O)NCCc3ccccc3)ccc2c1=O | – | -6.13 | 2.31 µM (active) | – |
| CN(C)CCOCCOc1ccccc1-c1ccccc1 | -6.88% (inactive) | -9.8 | – | – |
| CCc1ccc(-c2cc(C)no2)cc1S(=O)(=O)N1CCOc2ccccc21 | – | -0.472 | 16.4 µM (active) | – |
| O=C(c1cc(-c2ccc3c(c2)OCO3)on1)N1CCN(c2ccc(F)cc2)CC1 | 17.2% (inactive) | 27.5 | – | – |
| CCN(CC(=O)Nc1ccccc1C(F)(F)F)C(=O)CSCc1ccc(C)cc1 | 14.9% (inactive) | 3.04 | – | – |
| CN(C(=O)c1ccc(=O)[nH]c1)C1(C(=O)NC2CCCCC2)CCCCC1 | -8.5% (inactive) | -13.5 | – | – |
| CN(Cc1ccccc1)C(=O)COC(=O)c1ccccc1Nc1ccccc1 | -5.27% (inactive) | -9.93 | – | – |
| c1ccc(CNc2nc(NCc3ccccc3)c3ccccc3n2)cc1 | – | -9.51 | 16.4 µM (active) | – |
| CCN1CCN(Cc2ccc(OCc3ccccc3)c(OC)c2)CC1 | -9.35% (inactive) | -5.92 | – | – |
| CCOC(=O)NCc1ccc2[nH]c(C)cc2c1 | -10.1% (inactive) | 16.1 | – | – |
| CC(=O)OCn1nnc2ccccc2c1=O | 3.6% (inactive) | 12.3 | – | – |
| O=[N+]([O-])c1cccc(/C=N/NS(=O)(=O)c2ccccc2)c1 | -12.4% (inactive) | -12.3 | – | – |
| Cc1cccc(/C=N/NC(=O)c2cc(Br)ccc2O)n1 | 6.34% (inactive) | 0.985 | – | – |
| COC(=O)c1c(NC(=O)CN2C(=O)NC3(CCCCC3C)C2=O)sc2c1CCC2 (configuration not stated) | – | 2.22 | 1.84 µM (active) | – |
| Cc1c(C)c2ccc(OC(C)C(=O)N3C[C@H]4C[C@@H](C3)c3cccc(=O)n3C4)c(C)c2oc1=O (some centres not stated) | -2.98% (inactive) | 10.4 | – | – |
| Cc1cccc(C)c1NC(=S)N1CCC(N(C)CC2CCCO2)CC1 (configuration not stated) | – | -14.4 | 20.6 µM (active) | – |
| CC1CCCCC1NC(=O)COC(=O)Cc1ccc(Cl)cc1 (configuration not stated) | 4.08% (inactive) | -17.8 | – | – |
| Cc1occc1C(=O)N1CCN(c2ccc(Cl)c(Cl)c2)CC1 | – | – | – | inactive |
| CC(C)N(Cc1ccccc1)C(=O)COc1ccccc1 | 12.5% (inactive) | 2.07 | – | – |
| Cc1ccc(NC(=O)CCN2C(=O)c3ccccc3C2=O)c(C)c1 | -5.21% (inactive) | 5.45 | – | – |
| Cc1noc(C)c1S(=O)(=O)N(CC(=O)O)c1ccc2c(c1)OCO2 | 11.7% (inactive) | – | – | – |
